Data published in PubChem BioAssay (NCATS).
Results filed as inconclusive are left out. Entries that show only a call come without a potency. A number with no mark means an inactive call. The source made the active and inactive calls. Calls follow the shape of the dose curve; as a rule, active = well fitted curve in the direction sought with a large enough effect; inconclusive = small, poorly fitted or top-dose-only effect, or another doubt; inactive = no such curve, though single readings can be large; an effect the other way counts as inactive or inconclusive.

Columns and labels:
[1] = target: Cellular tumor antigen p53 (Homo sapiens) (UniProt P04637); experiment: Primary qHTS for small molecule compounds that upregulate eGFP-tagged delta133p53alpha (in N-terminal) cells. (AID 2060322); conditions: NCI-H358 eGFP-delta133p53alpha fluorescence, 24 h; activation: hits give high values; also: nearly all actives have a fitted effect of over 75% in size; also: potency is read from the fitted curve at half-maximal effect;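 as to activation: cells pre-induced with doxycycline then dosed without doxycycline; series mostly up to about 56 µM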
Sequence of Cellular tumor antigen p53 (Homo sapiens) (P04637 whole entry, looked up): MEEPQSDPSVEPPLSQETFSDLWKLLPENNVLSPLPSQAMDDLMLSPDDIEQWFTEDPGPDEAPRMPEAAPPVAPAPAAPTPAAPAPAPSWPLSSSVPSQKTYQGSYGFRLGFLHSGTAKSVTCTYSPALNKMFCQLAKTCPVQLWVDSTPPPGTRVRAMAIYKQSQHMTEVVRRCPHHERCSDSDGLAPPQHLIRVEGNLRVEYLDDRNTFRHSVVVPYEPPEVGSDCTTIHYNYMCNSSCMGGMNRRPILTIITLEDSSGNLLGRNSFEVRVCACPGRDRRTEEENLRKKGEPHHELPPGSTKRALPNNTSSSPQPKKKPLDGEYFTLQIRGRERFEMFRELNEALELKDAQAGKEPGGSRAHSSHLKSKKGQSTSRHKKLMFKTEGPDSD
In short: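 NCI-H358 cells pre-induced 24 h with 10 ng/ml doxycycline for eGFP-delta133p53alpha, plated dox-free and exposed 24 h at 37C to titrated compounds. Fixed, Hoechst-stained; gated GFP peak intensity by laser scanning cytometry, normalized to DMSO (0%) and 57.5 uM 5-azacytidine (100%).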

[2] = target: Aldehyde dehydrogenase, mitochondrial (Homo sapiens) (UniProt P05091); experiment: qHTS for Inhibitors of the Aldehyde Dehydrogenase Family (ALDH2) Primary screen (AID 2061308); also: nearly all actives have a fitted effect of over 55% in size
[3] = target: Retinaldehyde dehydrogenase 3 (Homo sapiens) (UniProt P47895); experiment: qHTS for Inhibitors of the Aldehyde Dehydrogenase Family (ALDH1A3) Primary screen (AID 2061315)

| Structure (SMILES) | activation [1] | Potency [2] | Potency [3] | Potency [1] |
| --- | --- | --- | --- | --- |
| CCC[C@@H](NC(=O)N1C(=O)C(CC)(CC)[C@@H]1Oc1ccc(C(=O)N2CCN(C)CC2)cc1)c1ccc2c(c1)OCO2 | -10.5% | inactive | inactive |  |
| CCCCNc1ncc(C(=O)NCc2ccc(-n3ccnc3)cc2)c(NC2CCC(O)CC2)n1 (stereo not given) |  | inactive | inactive | 21.3 µM (active) |
| COc1ccc2c3c1O[C@H]1C[C@@H](O)C=C[C@@]31CCN(C)C2 | 27.7% | inactive | inactive |  |
| O=c1c2ccccc2nc2n1CCC2O (stereo not given) | -3.82% | inactive | inactive |  |
| C=C(C)C1Cc2cc(C(=O)OC3OC(CO)C(O)C(O)C3O)ccc2O1 (stereo not given) | 9.92% | inactive | inactive |  |
| C/C=C/C=C/C=C/C(=O)O[C@@H]1C=C(CO)C(O)(C(=O)O)[C@@]2(C)CCCC(C)(C)[C@H]12 (stereo not given in full) | -9.92% | inactive | inactive |  |
| C=C1CCC2(OC1)OC1CC3C4CC=C5CC(O)CC(O[C@@H]6OC[C@@H](O)[C@H](O)[C@H]6O)C5(C)C4CCC3(C)C1(O)C2C (stereo not given in full) | 5.34% | inactive | inactive |  |
| CC1(C)CCC[C@]2(C)[C@H]3CC(=O)O[C@]3(C)CC[C@@H]12 | 20.3% | inactive | inactive |  |
| OC[C@H]1O[C@@H](OCCc2ccc(O)cc2)[C@H](O[C@@H]2OC[C@](O)(CO)[C@H]2O)[C@@H](O)[C@@H]1O | 1.79% | inactive | inactive |  |
| CC1(C)CCCC2(C)C1CC=C1C(=O)OC(O)C12O (stereo not given) | -6.11% | inactive | inactive |  |
